The other results are listed elsewhere or left out. Calls of active or inactive are those of the source.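 Rule for the calls, unless noted: active = mean inhibition above about 50% in the one-dose retest (limit read from the data); inactive = the rest.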
Assays:
[1] = biological target: Sentrin-specific protease 8 (Homo sapiens) (UniProt Q96LD8); assay: SENP8 protease inhibitors, retest, confirmation, biochemical, luminescence, single concentration (AID 488912;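 active = mean inhibition across replicates above about 50%, limit read from the data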); conditions: Recombinant SENP8, Z-RLRGG-aminoluciferin luminescence, 60 min; at 12.5 µM; stronger effect = higher value
[2] = biological target: Sentrin-specific protease 6 (Homo sapiens) (UniProt Q9GZR1); assay: SENP6 protease inhibitors, confirmation, biochemical, luminescence, single concentration (AID 488915); conditions: recombinant SENP6, Z-RLRGG-aminoluciferin luminescence; at 12.5 µM; stronger effect = higher value
[3] = biological target: Sentrin-specific protease 7 (Homo sapiens) (UniProt Q9BQF6); assay: SENP7 protease inhibitors, retest, confirmation, biochemical, luminescence, single concentration (AID 488917); conditions: recombinant SENP7, Z-RLRGG-aminoluciferin luminescence, 40 min; at 12.5 µM; stronger effect = higher value
[4] = biological target: Caspase-3 (Homo sapiens) (UniProt P42574); assay: caspase-3 protease inhibitors, confirmation, selectivity assay for SENP inhibitor project, biochemical, single concentration (AID 488918;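 active = mean inhibition above about 50%, limit read from the data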;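 note: plate controls were enzyme with DMSO for no effect and wells without caspase-3 for full effect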); conditions: purified caspase-3, Z-DEVD-aminoluciferin luminescence, 60 min; at 12.5 µM; stronger effect = higher value
[5] = luciferase luminescence interference by compounds, confirmation, artefact control for SENP inhibitor project, biochemical, single concentration, SENP8 reaction pre-completed (AID 488919;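 active = mean inhibition above about 50% when retested at one dose, limit read from the data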;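 note: plate controls were DMSO wells with completed reaction for no effect and substrate without enzyme for full effect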); conditions: Pre-incubated SENP8/Z-RLRGG-aminoluciferin, at 12.5 µM, stronger effect = higher value
[6] = Apaf-1 inhibitors, single-dose retest, confirmation, biochemical, fluorescence, DEVD-Rh110, 20 µM (AID 504614;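 active = mean inhibition of at least 40% at 20 µM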;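 note: plate controls were DMSO wells for no effect and DEVD-CHO caspase inhibitor control wells for full effect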); conditions: reconstituted apoptosome, caspase-3 DEVD-Rh110 fluorescence; at 20 µM; stronger effect = higher value
[7] = Rh110 fluorescence interference by putative Apaf-1 inhibitors, confirmation, artefact control for Apaf-1 inhibitor project, biochemical, 20 µM (AID 504615;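 active = signal rise of 40% or more at 20 µM, treated as a fluorescence artifact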); conditions: quenched caspase reaction, at 20 µM, stronger effect = higher value

Sentrin-specific protease 6 (Homo sapiens), sequence (Q9GZR1 628-1112 limits assumed): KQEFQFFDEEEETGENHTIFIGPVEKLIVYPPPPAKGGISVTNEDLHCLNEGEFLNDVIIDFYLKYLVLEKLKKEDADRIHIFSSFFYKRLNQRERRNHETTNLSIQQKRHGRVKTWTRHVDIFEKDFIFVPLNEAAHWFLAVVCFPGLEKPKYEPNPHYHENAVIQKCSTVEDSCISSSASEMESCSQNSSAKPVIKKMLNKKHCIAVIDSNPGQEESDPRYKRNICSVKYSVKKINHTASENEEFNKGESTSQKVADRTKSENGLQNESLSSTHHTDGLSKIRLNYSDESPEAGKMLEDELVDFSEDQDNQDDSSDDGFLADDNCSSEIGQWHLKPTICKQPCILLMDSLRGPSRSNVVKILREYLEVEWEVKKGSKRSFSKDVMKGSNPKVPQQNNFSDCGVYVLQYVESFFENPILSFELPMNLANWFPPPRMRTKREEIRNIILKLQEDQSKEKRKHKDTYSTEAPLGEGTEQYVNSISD
Sentrin-specific protease 7 (Homo sapiens), sequence (Q9BQF6 706-1050 limits assumed): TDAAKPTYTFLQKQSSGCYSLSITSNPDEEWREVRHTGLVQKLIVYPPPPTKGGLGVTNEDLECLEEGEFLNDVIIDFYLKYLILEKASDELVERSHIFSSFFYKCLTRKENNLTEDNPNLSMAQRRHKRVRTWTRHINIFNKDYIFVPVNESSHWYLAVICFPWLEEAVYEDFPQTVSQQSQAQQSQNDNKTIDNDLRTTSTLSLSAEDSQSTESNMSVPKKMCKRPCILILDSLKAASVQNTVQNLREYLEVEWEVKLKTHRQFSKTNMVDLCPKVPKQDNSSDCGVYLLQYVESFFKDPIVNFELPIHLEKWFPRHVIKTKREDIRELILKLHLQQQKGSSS
Sentrin-specific protease 8 (Homo sapiens), sequence (Q96LD8 whole entry, looked up): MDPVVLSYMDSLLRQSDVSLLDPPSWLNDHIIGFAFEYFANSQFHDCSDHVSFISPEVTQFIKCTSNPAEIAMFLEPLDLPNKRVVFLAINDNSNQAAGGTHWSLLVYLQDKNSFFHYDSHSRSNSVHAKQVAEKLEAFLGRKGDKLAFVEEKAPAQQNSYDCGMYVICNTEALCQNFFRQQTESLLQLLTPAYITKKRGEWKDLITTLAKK
Caspase-3 (Homo sapiens), sequence (P42574 28-227 limits assumed): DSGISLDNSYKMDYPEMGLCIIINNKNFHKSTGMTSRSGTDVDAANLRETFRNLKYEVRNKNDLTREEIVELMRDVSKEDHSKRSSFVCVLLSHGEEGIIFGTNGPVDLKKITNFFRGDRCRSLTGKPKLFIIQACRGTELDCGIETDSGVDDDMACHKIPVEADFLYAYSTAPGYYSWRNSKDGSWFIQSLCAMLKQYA

Structure (SMILES) | inhibition [1] | inhibition [2] | inhibition [3] | inhibition [4] | inhibition [5] | inhibition [6] | activation (fluorescence interference) [7]
O=c1c(-c2ccccc2)coc2cc(O)ccc12 | 61.7% (active) | 60.2% (active) | 88.2% (active) | 85.9% (active) | 74.8% (active) | – | –
O=[N+]([O-])c1ccc2nc(-c3ccccn3)[nH]c2c1 | 57.8% (active) | 56% (active) | 82.6% (active) | 81.5% (active) | 48.8% (inactive) | – | –
Brc1ccccc1C1Nc2cccc3cccc(c23)N1 | -7.3% (inactive) | 3.3% (inactive) | -9.3% (inactive) | 1.1% (inactive) | 3.4% (inactive) | – | –
COc1cccc(C(=O)c2cc3ccc(O)cc3oc2=O)c1 | 98.7% (active) | 100% (active) | 103% (active) | 98.7% (active) | 98% (active) | – | –
CN(CCO)c1ccc(/C=N/Nc2nncc3ccccc23)cc1 | 98.7% (active) | 99.7% (active) | 103% (active) | 98.7% (active) | 93.4% (active) | – | –
O=C(Nc1ccc(NC(=O)c2ccco2)c(Cl)c1)c1cccc([N+](=O)[O-])c1 | 8.7% (inactive) | 6.1% (inactive) | -6.7% (inactive) | -0.7% (inactive) | -0.2% (inactive) | – | –
N#Cc1c(N2CCCCC2)nc(N)c2c(N)nc(SCC(=O)O)cc12 | 11.2% (inactive) | 72.6% (active) | 61.9% (active) | 0.8% (inactive) | -0.2% (inactive) | 31.3% (inactive) | 7.18% (inactive)
CC(C)(C)c1ccc(NC(=O)NCc2ccco2)cc1 | -28.3% (inactive) | -17.7% (inactive) | -5.7% (inactive) | -5.5% (inactive) | -7.2% (inactive) | – | –
Cc1cc(N=Nc2ccc3ccccc3c2)ccc1O | 98.3% (active) | 98.9% (active) | 102% (active) | 85.7% (active) | 76.6% (active) | – | –
O=C(Nc1ccccc1)Nc1ccccc1C(=O)NCc1ccco1 | 2.7% (inactive) | 60.7% (active) | 85.6% (active) | 63.9% (active) | 66.7% (active) | – | –
Oc1ccc(N=Cc2sc3ccccc3c2Cl)cc1 | -10.7% (inactive) | -2.2% (inactive) | 49.3% (inactive) | 1.9% (inactive) | 20.8% (inactive) | 14.4% (inactive) | 5.12% (inactive)
COc1ccccc1OCc1nc2ccccc2s1 | 96.7% (active) | 97.3% (active) | 102% (active) | 96% (active) | 95.3% (active) | – | –
O=C(Cn1ccc([N+](=O)[O-])n1)NCc1cccs1 | -12.3% (inactive) | -5.9% (inactive) | -4.5% (inactive) | -1.1% (inactive) | -8.7% (inactive) | – | –
Nc1[nH][nH]c(=O)c1N=Nc1ccc2c(c1)OCO2 | 41.3% (inactive) | 39.2% (inactive) | 67.3% (active) | 74% (active) | 12% (inactive) | – | –
Cc1ccc(C(=O)N/N=C\c2cc(Br)c(Br)o2)cn1 | 3.5% (inactive) | 12.7% (inactive) | 8.1% (inactive) | 12.1% (inactive) | -0.7% (inactive) | 4.66% (inactive) | -11.2% (inactive)
O=C1/C(=C/c2cccs2)CCC1C1CCCC1 (stereo unspecified) | 50.9% (active) | 52.1% (active) | 50.7% (active) | 60.9% (active) | 36.6% (inactive) | – | –
C/C(=N\NC(=O)c1ccc(C)cc1)C1C(=O)c2ccccc2C1=O | 92.6% (active) | 93.5% (active) | 100% (active) | 92.7% (active) | 94.1% (active) | – | –
Fc1ccccc1-c1cc2cc3c(cc2cn1)OCO3 | 49.5% (inactive) | 79.9% (active) | 79.1% (active) | 51.6% (active) | 7.4% (inactive) | – | –
Cc1cccc(Nc2nc(-c3ccccc3)cs2)n1 | -7.1% (inactive) | 91.5% (active) | 99.9% (active) | 67.1% (active) | 49.5% (inactive) | – | –
O=C(Nc1ccccc1)c1cc2ccccc2[nH]1 | -22.5% (inactive) | -15.9% (inactive) | 1.9% (inactive) | -4.8% (inactive) | 8.3% (inactive) | – | –
O=c1c2c(nc3n1CCCCC3)sc1c(O)cccc12 | 53.6% (active) | 49.2% (inactive) | 75.5% (active) | 59.4% (active) | 61.9% (active) | – | –
CCn1nccc1C(=O)Nc1ccc(Cl)c(Cl)c1 | 61.1% (active) | 57.7% (active) | 80.6% (active) | 35.5% (inactive) | 66.5% (active) | – | –
O=C(Nc1ccccc1)c1ccc2c(c1)OCO2 | 10.6% (inactive) | 74.3% (active) | 93.9% (active) | 88.9% (active) | 54.8% (active) | – | –

Reference: PubChem BioAssay
